About 79,000 compounds went through this panel and 15% of them were active in at least one assay; those are over-represented in the sample as a whole. Calls of active or inactive are those of the source. Cut-off read from the data, not from the text of the source: active = growth inhibition above about 70%; inactive = the rest.
Key:
[1] = NCI Yeast Anticancer Drug Screen. Data for the rad52 strain (AID 147);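 note: 0% = growth of vehicle-treated control cultures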; details: S. cerevisiae rad52 mutant growth inhibition, stronger effect = higher value
Summary of the method: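 Measured: yeast growth inhibition. System: strain with a defined DNA damage repair alteration. Reference: vehicle-treated control cultures.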

[2] = NCI Yeast Anticancer Drug Screen. Data for the rad50EPP+ strain (AID 151);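 note: 0% = growth of vehicle-treated control cultures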; details: S. cerevisiae rad50 mutant strain, stronger effect = higher value
Summary of the method: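 One strain with a rad50 alteration (rad50EPP+) was compound-treated, its growth then compared to that of vehicle controls.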

[3] = NCI Yeast Anticancer Drug Screen. Data for the mgt1 strain (AID 153); details: S. cerevisiae mgt1 mutant growth inhibition, stronger effect = higher value
Summary of the method: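 After exposure of the mgt1 yeast mutant to compound, growth was measured and reported as inhibition compared with vehicle controls.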

[4] = NCI Yeast Anticancer Drug Screen. Data for the rad50 strain (AID 155);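 note: 0% = growth of vehicle-only cultures of the same strain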; details: S. cerevisiae rad50 strain growth inhibition, stronger effect = higher value
Summary of the method: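 A DNA repair-deficient yeast mutant serves as the test organism; compound-induced growth inhibition is calculated against vehicle-treated cells.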

[5] = NCI Yeast Anticancer Drug Screen. Data for the mec2-1 strain (AID 157); details: S. cerevisiae mec2-1 strain, stronger effect = higher value
Summary of the method: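 Test agents were screened against the mec2-1 yeast strain, with defined DNA repair or cell cycle alteration. Growth was scored as inhibition against vehicle-only controls.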

[6] = NCI Yeast Anticancer Drug Screen. Data for the rad14 strain (AID 159);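 note: 0% = growth of vehicle-treated control cultures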; details: S. cerevisiae rad14 strain growth inhibition, stronger effect = higher value
Summary of the method: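 Vehicle-treated cultures served as the baseline for growth inhibition of a DNA repair-mutant yeast strain exposed to each compound.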

[7] = NCI Yeast Anticancer Drug Screen. Data for the sgs1 mgt1 strain (AID 161);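 note: 0% = growth of cultures given vehicle only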; details: S. cerevisiae sgs1 mgt1 strain, stronger effect = higher value
Summary of the method: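 Read-out: growth inhibition vs vehicle controls. Cells: mutant yeast strain deficient in DNA damage repair.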

[8] = NCI Yeast Anticancer Drug Screen. Data for the CLN2oe strain (AID 163);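 note: 0% = growth of vehicle-only control cultures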; details: S. cerevisiae CLN2oe strain, stronger effect = higher value
Summary of the method: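 Here, growth inhibition in a cell-cycle-altered yeast strain after compound exposure was quantified against vehicle control growth.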

[9] = NCI Yeast Anticancer Drug Screen. Data for the cln2 rad14 strain (AID 165);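 note: 0% = growth equal to vehicle treated cultures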; details: S. cerevisiae cln2 rad14 strain, stronger effect = higher value
Summary of the method: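 Growth of compound-exposed yeast (cln2 rad14 genotype) measured and expressed as inhibition relative to vehicle.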

[10] = NCI Yeast Anticancer Drug Screen. Data for the bub3 strain (AID 167); details: S. cerevisiae bub3 mutant strain, stronger effect = higher value
Summary of the method: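 Inhibition values come from growth of compound-treated mutant yeast normalised to vehicle-treated controls.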

[11] = NCI Yeast Anticancer Drug Screen. Data for the wt2 strain (AID 169);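 note: 0% = growth of vehicle-treated yeast cultures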; details: S. cerevisiae wt2 strain growth inhibition, stronger effect = higher value
Summary of the method: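 Genetically defined yeast strains from a DNA-repair/cell-cycle panel were used. Compound-exposed yeast growth was measured, and the inhibition was calculated relative to vehicle treatment.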

[12] = NCI Yeast Anticancer Drug Screen. Data for the mlh1 strain (AID 171);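 note: 0% = growth of vehicle-treated control cultures of the same strain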; details: S. cerevisiae mlh1 strain growth inhibition, stronger effect = higher value
Summary of the method: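 Here the genetically defined yeast mutant is grown with each compound, and the extent to which its growth falls below that of vehicle-exposed cells is reported.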

[13] = NCI Yeast Anticancer Drug Screen. Data for the sgs1 strain (AID 173);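 note: 0% = growth of vehicle-only control cultures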; details: S. cerevisiae sgs1 mutant, stronger effect = higher value
Summary of the method: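 Relative growth inhibition, referenced to vehicle, was determined in a yeast strain with a defined alteration affecting DNA damage repair or cell cycle control after compound exposure.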

[14] = NCI Yeast Anticancer Drug Screen. Data for the mlh1 rad18 strain (AID 175); details: S. cerevisiae mlh1 rad18 strain growth inhibition, stronger effect = higher value
Summary of the method: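 In this whole-cell yeast screen, a strain with altered DNA damage repair is challenged with compound, and its growth is measured against matched vehicle-treated controls.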

[15] = NCI Yeast Anticancer Drug Screen. Data for the rad18 strain (AID 177); details: S. cerevisiae rad18 mutant growth inhibition, stronger effect = higher value
Summary of the method: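 Screen uses a yeast strain with a defined lesion in DNA damage repair; compound effect is read as loss of growth compared to untreated vehicle cultures.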

[16] = at 5.0 µM (retest, dose inferred, filed as 0.5)
[17] = at 50.0 µM (retest, dose inferred, filed as 5.0)

Measured: growth inhibition

NC(=O)NC1C(c2ccccc2)=C1c1ccccc1
active: [1]; at 11.0 µM 71% | [1]; at 33.0 µM 94% | [1]; at 100.0 µM 95% | [2]; at 1.2 µM 74% | [2]; at 3.7 µM 73% | [2]; at 11.0 µM 89% | [2]; at 33.0 µM 96% | [2]; at 100.0 µM 95% | [4]; at 3.7 µM 70% | [4]; at 11.0 µM 84% | [4]; at 33.0 µM 93% | [4]; [17] 79% | [4]; at 50.0 µM 92% | [4]; at 100.0 µM 95% | [6]; at 11.0 µM 73% | [6]; at 33.0 µM 97% | [6]; at 100.0 µM 97% | [13]; at 100.0 µM 84%
inactive: [1]; at 1.2 µM 37% | [1]; at 3.7 µM 58% | [3]; at 1.2 µM 0% | [3]; at 3.7 µM -2% | [3]; at 11.0 µM 0% | [3]; at 33.0 µM -3% | [3]; at 100.0 µM 19% | [4]; at 1.2 µM 61% | [4]; [16] -19% | [5]; at 1.2 µM 0% | [5]; at 3.7 µM -1% | [5]; [16] -50% | [5]; at 11.0 µM 6% | [5]; at 33.0 µM 5% | [5]; [17] -36% | [5]; at 50.0 µM 13.2% | [5]; at 100.0 µM 27% | [6]; at 1.2 µM 51% | [6]; at 3.7 µM 58% | [7]; [16] -45% | [7]; [17] -10% | [7]; at 50.0 µM 17.4% | [8]; at 1.2 µM -3% | [8]; at 3.7 µM -3% | [8]; at 11.0 µM -3% | [8]; at 33.0 µM -5% | [8]; at 100.0 µM 30% | [9]; [16] -18% | [9]; [17] 62% | [9]; at 50.0 µM 38% | [10]; at 1.2 µM -1% | [10]; at 3.7 µM -6% | [10]; [16] -73% | [10]; at 11.0 µM -4% | [10]; at 33.0 µM -14% | [10]; [17] -68% | [10]; at 50.0 µM -28.7% | [10]; at 100.0 µM -10% | [11]; at 1.2 µM 13% | [11]; at 3.7 µM 20% | [11]; at 11.0 µM 45% | [11]; at 33.0 µM 53% | [11]; at 100.0 µM 48% | [12]; at 1.2 µM -7% | [12]; at 3.7 µM -4% | [12]; at 11.0 µM 14% | [12]; at 33.0 µM 17% | [12]; at 100.0 µM 51% | [13]; at 1.2 µM 8% | [13]; at 3.7 µM 5% | [13]; at 11.0 µM 44% | [13]; at 33.0 µM 56% | [14]; [16] -104% | [14]; [17] -38% | [14]; at 50.0 µM 44.7% | [15]; at 1.2 µM -7% | [15]; at 3.7 µM 3% | [15]; at 11.0 µM 34% | [15]; at 33.0 µM 38% | [15]; at 100.0 µM 38%

Reference: PubChem BioAssay (NCI)
